9 compounds from PubChem BioAssay (Tox21) can be followed below.

A number with no mark means an inactive call. Inconclusive results are not listed. Calls of active or inactive are those of the source. Unless noted, the call rests on the fitted dose curve; in most records, active means well fitted curve in the direction sought with a large enough effect in the repeat runs; inconclusive means weak or mixed curves; inactive means no such curve, though single readings can be large; an effect the other way counts as inactive or inconclusive.

Experiment [1] has as its target Thyrotropin-releasing hormone receptor (Homo sapiens) (UniProt P34981). The experiment is described as follows: qHTS assay to identify small molecule agonists of the thyrotropin-releasing hormone receptor (TRHR) signaling pathway (AID 1346891; calls by dose curve;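 further: HEK293 cells expressing TRHR with calcium dye readout; series mostly up to about 58 µM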). The procedure, abridged: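 Compounds were tested as agonists at 15 concentrations, in triplicate, on TRHR-Hek293 cells; calcium-sensitive dye fluorescence was recorded for 3 min following addition.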
A general note: Quantitative high-throughput screening tests each substance at several concentrations.

Experiment [2] is described as follows: Human pregnane X receptor (PXR) small molecule agonists, qHTS cell viability counter screen (AID 1346977). Further: nearly all actives have a fitted effect of over 50% in size. Further: potency means the concentration at half of the fitted maximal effect. A digest of the protocol:
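Viability counter screen: CellTiter-Fluor signal in PXR-Luc HepG2 cells, 24hr compound exposure, 37C, 5% CO2.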

A short description of experiment [3]: Caspase-3/7 induction in HepG2 cells by small molecules, qHTS assay (AID 1346978). Further: nearly all actives have a fitted effect of over 15% in size. The procedure, abridged:
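Wild-type HepG2 cells (2,000/well) were settled 5 h at 37 C, 5% CO2, then exposed to compounds in DMSO for 17 h. Caspase-3/7 activity was read by luminescence 30 min after adding Caspase-Glo 3/7 reagent at room temperature.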

Experiment [4] is described as follows: Caspase-3/7 induction in CHO-K1 cells by small molecules, qHTS cell viability counter screen (AID 1346979). Further: nearly all actives have a fitted effect of over 35% in size. Further: potency means the concentration at half of the fitted maximal effect. A digest of the protocol: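 Viability readout by fluorescence (CellTiter-Fluor) on wild-type CHO-K1 cells exposed for 16hr at 37C and 5% CO2 to compounds delivered in DMSO; reagent incubated 1hr before reading.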
Experiment [5] can be described thus: Caspase-3/7 induction in CHO-K1 cells by small molecules, qHTS assay (AID 1346980). Further: nearly all actives have a fitted effect of over 15% in size. A digest of the protocol:
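Wild-type cells were seeded at 1,500 per well and settled 5 hr at 37 C, 5% CO2, then exposed to DMSO-dissolved compounds for 17 hr. Caspase-Glo 3/7 reagent was added, and luminescence was read after 30min at room temperature.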

Experiment [6] is described as follows: Caspase-3/7 induction in HepG2 cells by small molecules, qHTS cell viability counter screen (AID 1346981). Further: nearly all actives have a fitted effect of over 30% in size. Further: potency means the concentration at half of the fitted maximal effect. On activity change, negative = cytotoxicity: series mostly up to about 92 µM. The procedure, abridged:
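Fluorescence read-out of live-cell protease activity (CellTiter-Fluor) after 1 hr with reagent. This was measured in the same wells as the caspase-3/7 luminescence, on HepG2 cells exposed to DMSO-dissolved compounds for 16 hr at 37 C.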

Experiment [7] concerns the target Nuclear receptor subfamily 1 group I member 2 (Homo sapiens) (UniProt O75469). The experiment is described as follows: Human pregnane X receptor (PXR) small molecule agonists, qHTS assay (AID 1346982). Further: nearly all actives have a fitted effect of over 35% in size. Further: potency means the concentration at half of the fitted maximal effect. The procedure, abridged: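 HepG2 PXR-Luc reporter line, 5% charcoal-stripped FBS; 5 hr pre-incubation, compound (DMSO) 24 hr at 37 C/5% CO2; ONE-Glo 30 min RT; luminescence read-out.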

Experiment [8] deals with Cytochrome P450 2D6 (Homo sapiens) (UniProt P10635). The experiment is described as follows: Cytochrome P450 Family 2 Subfamily D Member 6 (CYP2D6) small molecule antagonists: luciferase reporter qHTS assay (AID 1671196). Further: series mostly up to about 120 µM; nearly all actives have a fitted effect of over 50% in size. The procedure, abridged:
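Luminogenic proluciferin substrate, CYP2D6 enzyme; 10 min RT preincubation with compound, NADPH regeneration system added, 1 h RT. Stop/detection reagent, 20 min RT, luminescence read (RLU). Signal proportional to CYP activity.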

Experiment [9] deals with Cytochrome P450 2C19 (Homo sapiens) (UniProt P33261). The experiment can be described thus: Cytochrome P450 Family 2 Subfamily C Member 19 (CYP2C19) small molecule antagonists: luciferase reporter qHTS assay (AID 1671197). Further: nearly all actives have a fitted effect of over 65% in size. Further: potency means the concentration at half of the fitted maximal effect. On activity change, negative = inhibition: series mostly up to about 120 µM. The procedure, abridged:
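Inhibition of CYP2C19 was scored from loss of luminescence in a P450-Glo proluciferin substrate assay, NADPH-started and run 1 h at 37C, with ketoconazole as positive control.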
On the technique in general: A reporter such as luciferase makes a cellular process visible.

Experiment [10] deals with Cytochrome P450 2C9 (Homo sapiens) (UniProt P11712). The experiment is described as follows: Cytochrome P450 Family 2 Subfamily C Member 9 (CYP2C9) small molecule antagonists: luciferase reporter qHTS assay (AID 1671198). Further: nearly all actives have a fitted effect of over 50% in size. Further: potency means the concentration at half of the fitted maximal effect. On activity change, negative = inhibition: series mostly up to about 120 µM. The procedure, abridged: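 CYP2C9 activity was measured with a P450-Glo proluciferin substrate. Enzyme–substrate mix was held with compound for 10 min at room temperature, then NADPH regeneration solution was added for 1 h at 37C. Luciferin product was read as luminescence.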

The target in experiment [11] is Cytochrome P450 1A2 (Homo sapiens) (UniProt P05177). The experiment is described as follows: Cytochrome P450 Family 1 Subfamily A Member 2 (CYP1A2) small molecule antagonists: luciferase reporter qHTS assay (AID 1671199). Further: series mostly up to about 120 µM; nearly all actives have a fitted effect of over 50% in size. A digest of the protocol: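 Luminescence readout (relative luminescence units) after luciferin detection reagent, 20 min RT. Preceded by 1 h room-temperature CYP1A2 reaction with NADPH regeneration solution following 10 min compound preincubation with enzyme and proluciferin substrate. Furafylline positive control.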

Experiment [12] addresses Voltage-gated inwardly rectifying potassium channel KCNH2 (Homo sapiens) (UniProt Q12809). The experiment can be described thus: Human Ether-a-go-go-Related Gene (hERG) channel small molecule antagonists: fluorescence cell-based qHTS assay (AID 1671200). A digest of the protocol: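 Thallium served as the potassium surrogate; its influx into dye-loaded U2OS cells carrying the channel was measured by fluorescence over 2 min.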

Experiment [13] has as its target Cytochrome P450 3A4 (Homo sapiens) (UniProt P08684). The experiment can be described thus: Cytochrome P450 Family 3 Subfamily A Member 4 (CYP3A4) small molecule antagonists: luciferase reporter qHTS assay (AID 1671201). Further: nearly all actives have a fitted effect of over 50% in size. Further: potency means the concentration at half of the fitted maximal effect. On activity change, negative = inhibition: series mostly up to about 120 µM. A digest of the protocol:
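Relative luminescence units after 20 min with luciferin detection reagent served as read-out. Beforehand, CYP3A4 turned over a proluciferin substrate for 1 h at room temperature with NADPH regeneration, following 10 min compound preincubation.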

For experiment [14], the target named is Nuclear receptor subfamily 1 group I member 2 (Rattus norvegicus) (UniProt Q9R1A7). The experiment can be described thus: Rat pregnane X receptor (rPXR) activation by small molecules, qHTS assay (AID 1346983). Further: nearly all actives have a fitted effect of over 20% in size. Further: potency means the concentration at half of the fitted maximal effect. The settings on record: rPXR luciferase reporter cells, One-Glo luminescence, 24 h; max activation: stronger effect = higher value. A digest of the protocol:
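Cell-based rPXR luciferase reporter assay, 2,000 cells per well, rested 5hr at 37 C before compound addition in DMSO, then 24 hr at 37 C. One-Glo reagent was added and luminescence read after 30 min at room temperature.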

Experiment [15] concerns the target Nuclear receptor subfamily 1 group I member 2 (Homo sapiens) (UniProt O75469). The experiment can be described thus: CYP3A4 induction through human pregnane X receptor (PXR) by small molecules, qHTS assay (AID 1346984). Further: nearly all actives have a fitted effect of over 40% in size. The procedure, abridged: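 HepG2-derived DPX-2 line carrying PXR plus a CYP3A4-promoter luciferase reporter; cells plated 5 hr, compound-exposed 24 hr at 37C. CYP3A4 activity probed with 3uM (final) Luciferin-IPA for 3hr, then luciferase read after One-Glo.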

Experiment [16] shares this target. The experiment is described as follows: Human pregnane X receptor (PXR) activation by small molecules, qHTS assay (AID 1346985). Further: nearly all actives have a fitted effect of over 40% in size. A digest of the protocol:
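DPX-2 cells (HepG2 co-transfected with a PXR response element and a CYP3A4-promoter luciferase construct) were seeded at 2,000 per well, rested 5 hr at 37C, then exposed to DMSO-dissolved compounds for 24 hr. Activation was read as luciferase luminescence.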
On the % scale 0 is the no-effect control and ±100 the full control effect.

Cytochrome P450 2C9 (Homo sapiens), sequence (P11712 whole entry, looked up): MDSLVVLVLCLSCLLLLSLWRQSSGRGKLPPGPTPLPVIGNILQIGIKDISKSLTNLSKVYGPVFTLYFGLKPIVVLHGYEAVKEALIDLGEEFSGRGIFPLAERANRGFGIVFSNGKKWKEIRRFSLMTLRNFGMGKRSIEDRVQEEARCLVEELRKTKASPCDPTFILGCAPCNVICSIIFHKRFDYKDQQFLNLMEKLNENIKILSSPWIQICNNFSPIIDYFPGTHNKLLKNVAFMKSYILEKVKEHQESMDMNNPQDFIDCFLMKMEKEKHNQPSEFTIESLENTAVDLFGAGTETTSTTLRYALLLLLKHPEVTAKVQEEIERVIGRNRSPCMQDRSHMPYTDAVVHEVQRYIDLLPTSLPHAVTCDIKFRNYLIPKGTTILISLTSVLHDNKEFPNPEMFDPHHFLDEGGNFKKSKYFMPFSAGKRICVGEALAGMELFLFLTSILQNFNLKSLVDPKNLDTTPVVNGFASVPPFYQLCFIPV
Nuclear receptor subfamily 1 group I member 2 (Rattus norvegicus), sequence (Q9R1A7 whole entry, looked up): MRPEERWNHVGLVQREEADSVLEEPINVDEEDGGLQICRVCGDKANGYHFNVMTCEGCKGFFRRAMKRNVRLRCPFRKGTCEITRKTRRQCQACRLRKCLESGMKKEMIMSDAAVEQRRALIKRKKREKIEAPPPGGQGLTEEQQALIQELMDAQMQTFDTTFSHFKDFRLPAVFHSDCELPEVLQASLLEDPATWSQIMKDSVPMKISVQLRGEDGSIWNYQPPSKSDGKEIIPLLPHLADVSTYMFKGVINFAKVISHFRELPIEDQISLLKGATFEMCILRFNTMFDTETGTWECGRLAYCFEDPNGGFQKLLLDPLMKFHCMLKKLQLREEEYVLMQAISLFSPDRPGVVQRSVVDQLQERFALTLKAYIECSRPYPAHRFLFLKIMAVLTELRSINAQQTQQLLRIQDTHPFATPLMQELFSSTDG
Cytochrome P450 2C19 (Homo sapiens), sequence (P33261 whole entry, looked up): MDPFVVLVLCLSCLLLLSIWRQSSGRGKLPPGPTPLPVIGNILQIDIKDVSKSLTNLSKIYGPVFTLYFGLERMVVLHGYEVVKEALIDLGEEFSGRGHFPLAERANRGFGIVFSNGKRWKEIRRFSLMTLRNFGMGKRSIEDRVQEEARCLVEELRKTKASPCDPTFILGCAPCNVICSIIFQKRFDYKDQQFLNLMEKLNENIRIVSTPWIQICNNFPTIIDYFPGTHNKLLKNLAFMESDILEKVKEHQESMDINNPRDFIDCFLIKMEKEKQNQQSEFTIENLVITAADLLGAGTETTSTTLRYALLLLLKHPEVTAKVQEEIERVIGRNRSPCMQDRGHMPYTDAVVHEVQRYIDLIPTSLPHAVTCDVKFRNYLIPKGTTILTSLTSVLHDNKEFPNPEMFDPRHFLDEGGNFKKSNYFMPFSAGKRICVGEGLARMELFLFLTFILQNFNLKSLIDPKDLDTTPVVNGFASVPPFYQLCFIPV
Voltage-gated inwardly rectifying potassium channel KCNH2 (Homo sapiens), sequence (Q12809 whole entry, looked up): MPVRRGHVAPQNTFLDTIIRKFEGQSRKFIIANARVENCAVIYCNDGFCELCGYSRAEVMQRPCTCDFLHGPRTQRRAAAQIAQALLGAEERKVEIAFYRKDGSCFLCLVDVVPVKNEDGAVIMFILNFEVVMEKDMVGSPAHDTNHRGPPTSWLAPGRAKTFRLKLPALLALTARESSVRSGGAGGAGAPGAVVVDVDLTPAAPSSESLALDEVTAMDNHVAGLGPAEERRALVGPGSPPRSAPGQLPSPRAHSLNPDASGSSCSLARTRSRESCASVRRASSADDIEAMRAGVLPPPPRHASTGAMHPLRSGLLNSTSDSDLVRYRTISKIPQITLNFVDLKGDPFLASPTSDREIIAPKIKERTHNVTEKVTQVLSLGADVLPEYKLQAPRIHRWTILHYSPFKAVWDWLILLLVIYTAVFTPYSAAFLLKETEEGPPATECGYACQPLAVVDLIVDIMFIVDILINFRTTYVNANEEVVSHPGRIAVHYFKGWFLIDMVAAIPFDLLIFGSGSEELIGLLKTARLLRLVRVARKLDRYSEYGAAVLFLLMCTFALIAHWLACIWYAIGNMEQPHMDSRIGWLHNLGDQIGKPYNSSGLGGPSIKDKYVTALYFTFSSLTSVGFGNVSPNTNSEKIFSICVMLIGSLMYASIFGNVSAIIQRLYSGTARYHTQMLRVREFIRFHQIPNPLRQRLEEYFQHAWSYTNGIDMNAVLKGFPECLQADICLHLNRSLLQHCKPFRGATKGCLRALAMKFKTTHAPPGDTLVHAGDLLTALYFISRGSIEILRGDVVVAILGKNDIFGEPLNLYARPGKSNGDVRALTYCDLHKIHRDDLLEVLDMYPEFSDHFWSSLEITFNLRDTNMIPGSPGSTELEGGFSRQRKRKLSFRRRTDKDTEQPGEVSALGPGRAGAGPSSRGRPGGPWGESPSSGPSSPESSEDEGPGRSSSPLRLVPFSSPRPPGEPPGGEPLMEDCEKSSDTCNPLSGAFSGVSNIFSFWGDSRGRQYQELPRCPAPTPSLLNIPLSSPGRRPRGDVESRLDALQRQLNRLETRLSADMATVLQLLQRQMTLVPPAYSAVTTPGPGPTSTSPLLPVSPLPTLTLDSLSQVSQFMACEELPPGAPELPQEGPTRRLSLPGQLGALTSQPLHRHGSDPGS
Thyrotropin-releasing hormone receptor (Homo sapiens), sequence (P34981 whole entry, looked up): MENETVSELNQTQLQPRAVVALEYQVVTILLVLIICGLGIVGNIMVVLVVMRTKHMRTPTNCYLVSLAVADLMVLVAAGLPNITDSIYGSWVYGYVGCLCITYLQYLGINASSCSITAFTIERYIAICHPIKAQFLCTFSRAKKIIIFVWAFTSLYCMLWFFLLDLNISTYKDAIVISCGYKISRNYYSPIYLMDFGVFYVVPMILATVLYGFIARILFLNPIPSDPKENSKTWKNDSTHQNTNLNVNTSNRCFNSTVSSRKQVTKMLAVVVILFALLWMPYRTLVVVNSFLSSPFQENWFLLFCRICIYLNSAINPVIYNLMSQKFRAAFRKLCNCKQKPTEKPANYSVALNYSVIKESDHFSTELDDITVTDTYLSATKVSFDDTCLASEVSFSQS
Cytochrome P450 3A4 (Homo sapiens), sequence (P08684 whole entry, looked up): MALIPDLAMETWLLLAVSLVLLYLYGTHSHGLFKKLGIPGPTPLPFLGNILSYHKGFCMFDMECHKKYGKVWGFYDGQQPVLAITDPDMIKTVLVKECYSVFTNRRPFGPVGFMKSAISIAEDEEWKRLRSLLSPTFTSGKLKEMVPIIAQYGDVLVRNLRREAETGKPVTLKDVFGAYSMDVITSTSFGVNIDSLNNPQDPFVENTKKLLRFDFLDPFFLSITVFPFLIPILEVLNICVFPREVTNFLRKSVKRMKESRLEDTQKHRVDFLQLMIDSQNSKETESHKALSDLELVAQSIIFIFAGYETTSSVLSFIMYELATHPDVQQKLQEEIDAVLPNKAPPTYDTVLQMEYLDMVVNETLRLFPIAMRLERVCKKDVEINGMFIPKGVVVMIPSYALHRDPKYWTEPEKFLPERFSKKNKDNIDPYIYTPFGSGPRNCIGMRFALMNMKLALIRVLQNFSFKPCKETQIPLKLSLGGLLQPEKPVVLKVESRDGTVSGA
Cytochrome P450 1A2 (Homo sapiens), sequence (P05177 whole entry, looked up): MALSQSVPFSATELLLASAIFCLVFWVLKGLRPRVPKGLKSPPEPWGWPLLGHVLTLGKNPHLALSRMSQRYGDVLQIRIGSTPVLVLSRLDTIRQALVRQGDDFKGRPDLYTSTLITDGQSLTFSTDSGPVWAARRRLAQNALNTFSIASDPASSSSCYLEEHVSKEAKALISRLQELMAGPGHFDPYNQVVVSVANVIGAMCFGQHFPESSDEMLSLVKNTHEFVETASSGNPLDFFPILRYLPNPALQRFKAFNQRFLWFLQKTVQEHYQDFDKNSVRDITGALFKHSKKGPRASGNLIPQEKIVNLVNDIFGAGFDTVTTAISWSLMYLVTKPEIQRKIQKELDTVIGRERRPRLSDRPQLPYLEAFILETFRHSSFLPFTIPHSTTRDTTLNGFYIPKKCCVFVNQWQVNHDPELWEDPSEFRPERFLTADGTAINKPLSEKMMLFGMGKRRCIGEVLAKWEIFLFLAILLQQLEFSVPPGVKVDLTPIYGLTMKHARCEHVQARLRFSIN
Nuclear receptor subfamily 1 group I member 2 (Homo sapiens), sequence (O75469 whole entry, looked up): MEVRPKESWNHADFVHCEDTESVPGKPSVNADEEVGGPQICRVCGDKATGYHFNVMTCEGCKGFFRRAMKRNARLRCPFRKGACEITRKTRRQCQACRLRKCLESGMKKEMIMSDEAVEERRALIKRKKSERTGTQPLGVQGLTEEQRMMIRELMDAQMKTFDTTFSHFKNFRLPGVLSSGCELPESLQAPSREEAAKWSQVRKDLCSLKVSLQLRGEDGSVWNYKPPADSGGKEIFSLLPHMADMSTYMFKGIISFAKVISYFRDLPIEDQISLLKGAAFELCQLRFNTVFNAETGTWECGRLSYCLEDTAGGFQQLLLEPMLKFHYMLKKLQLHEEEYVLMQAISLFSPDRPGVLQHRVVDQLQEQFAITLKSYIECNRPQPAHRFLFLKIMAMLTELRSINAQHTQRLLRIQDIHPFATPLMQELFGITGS
Cytochrome P450 2D6 (Homo sapiens), sequence (P10635 whole entry, looked up): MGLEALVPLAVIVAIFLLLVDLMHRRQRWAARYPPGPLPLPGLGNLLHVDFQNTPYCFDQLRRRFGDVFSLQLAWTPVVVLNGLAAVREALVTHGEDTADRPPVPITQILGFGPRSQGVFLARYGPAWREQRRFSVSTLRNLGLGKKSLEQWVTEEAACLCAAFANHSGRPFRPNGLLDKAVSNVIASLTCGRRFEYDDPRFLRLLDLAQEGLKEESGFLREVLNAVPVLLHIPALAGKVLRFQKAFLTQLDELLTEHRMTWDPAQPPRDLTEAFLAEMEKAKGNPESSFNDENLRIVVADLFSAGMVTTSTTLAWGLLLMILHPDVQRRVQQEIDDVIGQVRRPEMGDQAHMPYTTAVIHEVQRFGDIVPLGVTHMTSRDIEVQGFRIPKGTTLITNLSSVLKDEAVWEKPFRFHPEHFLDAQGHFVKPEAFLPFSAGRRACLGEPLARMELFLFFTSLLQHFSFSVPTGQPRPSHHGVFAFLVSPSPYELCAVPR

For the compound `CC1CN(c2cc3c(cc2F)c(=O)c(C(=O)O)cn3-c2ccc(F)cc2F)CCN1` (configuration not stated), the activation is 0% [at 5.23 µM] in [1] and -2.46% [at 8.39 µM] in experiment [7]. In addition, the activity change, negative = cytotoxicity is -4.03% [at 8.39 µM] in experiment [2], -1.36% [at 8.39 µM] in experiment [4] and -2.3% [at 8.39 µM] in experiment [6]. Further, the caspase activation in experiment [3] was -0.856% [at 8.39 µM]. Further, the caspase-3/7 activation in [5] is -0.241% [at 8.39 µM]. In addition, the activity change, negative = inhibition was -0.211% [at 10.5 µM] in [8]; 31.4% [at 10.5 µM] in [9]; 2.17% [at 10.5 µM] in experiment [10]; 1.79% [at 10.5 µM] in [11]; 3.92% [at 6.97 µM] in [12]; 4.32% [at 10.5 µM] in [13].

For the compound `O=C(Nc1ccc([N+](=O)[O-])cc1)Nc1ccc([N+](=O)[O-])cc1`, the Potency result in experiment [1], in [2], in experiment [3], in experiment [4], in experiment [6] and in experiment [15] was “inactive” each time. The Potency entry in [16], in experiment [8], in [9], in [10], in experiment [12] and in experiment [13] was “inactive” throughout. For the same compound, in experiment [5], the result was inactive. In experiment [14], the max activation was -0.532%.

Regarding `CCCCC(=O)O[C@]1(C(=O)CO)CC[C@H]2[C@@H]3CCC4=CC(=O)CC[C@]4(C)[C@H]3[C@@H](O)C[C@@]21C`, the Potency result in experiment [1], in experiment [2], in experiment [3], in experiment [4], in experiment [6] and in experiment [15] was “inactive” in each case. Also, the Potency entry in [16], in experiment [8], in [11] and in experiment [12] was “inactive” throughout. In addition, the result in [5] was inactive. Also, the Potency is 26.6 µM (active) in experiment [7], 6.31 µM (active) in experiment [14] and 3.47 µM (active) in experiment [13].

In the case of `CN1C(=O)CC(C)(c2ccccc2)C1=O` (configuration not stated), the Potency result in experiment [1], in experiment [2], in experiment [3], in experiment [4], in [6] and in experiment [7] was “inactive” each time. In addition, the Potency entry in experiment [9], in [11] and in experiment [12] was “inactive” throughout. Also, the compound was called inactive in experiment [5].

Take `CCOC(=O)c1ccccc1C`: the Potency result in experiment [1], in experiment [2], in experiment [3], in experiment [4], in experiment [6] and in [7] was “inactive” throughout. For the same compound, the Potency entry in experiment [12] was “inactive”. Further, in experiment [5], the outcome was inactive.

In the case of `c1cc[c]([Bi]([c]2ccccc2)[c]2ccccc2)cc1`, the Potency entry in experiment [1], in [2], in [3], in experiment [6] and in experiment [11] was “inactive” each time. The Potency in [4] is 61.1 µM (active); in [7], 15.4 µM (active); in experiment [9] it was 0.283 µM (active); in experiment [10], 1 µM (active); in [13] it was 2.24 µM (active). In addition, the result in [5] was inactive.

As to `Cc1oc(C)c(C(=O)Nc2ccccc2)c1C`, the Potency entry in experiment [1], in experiment [2], in experiment [3], in [6], in [12] and in [13] was “inactive” each time. The Potency in [4] was 27.3 µM (active); in experiment [9], 35.6 µM (active); in experiment [10] it was 35.6 µM (active). Also, the result in [5] was inactive.

With `CN1Cc2cc(C(=O)N3CCC(C4CCNCC4)CC3)ccc2N[C@@H](CC(=O)O)C1=O`, the Potency entry in experiment [1], in [2], in experiment [3], in experiment [4], in experiment [6] and in [9] was “inactive” each time. Moreover, the Potency result in experiment [10], in [11], in [12] and in [13] was “inactive” throughout. For the same compound, the outcome in experiment [5] was inactive.

For `O=C(N/N=C/c1ccc([N+](=O)[O-])o1)c1ccc(O)cc1`, the Potency entry in [1], in experiment [3], in experiment [7], in [15], in [16] and in experiment [13] was “inactive” in each case. The Potency in experiment [2] is 10.6 µM (active); in experiment [4] it was 23.7 µM (active); in experiment [6] it was 29.8 µM (active). The result in [5] was inactive. In addition, the max activation in [14] is -12.4%.
